Several values for one entry are separate records, joined by “and”; a condition that tells them apart may be missing. Identical values can stand only once. Results filed as inconclusive are left out. Activity calls are given as the source filed them. Calls follow the shape of the dose curve; as a rule, active = well fitted inhibition curve with a large enough effect in the repeat runs; inconclusive = weak or mixed curves; inactive = no such curve, though single readings can be large or run the other way.

The values that follow come from PubChem BioAssay (Tox21).
% is scaled to controls: 0 for no effect and ±100 for the full control effect; potency is read from the fitted curve at half-maximal effect.

Cytochrome P450 3A4 (Homo sapiens), sequence (P08684 whole entry, looked up): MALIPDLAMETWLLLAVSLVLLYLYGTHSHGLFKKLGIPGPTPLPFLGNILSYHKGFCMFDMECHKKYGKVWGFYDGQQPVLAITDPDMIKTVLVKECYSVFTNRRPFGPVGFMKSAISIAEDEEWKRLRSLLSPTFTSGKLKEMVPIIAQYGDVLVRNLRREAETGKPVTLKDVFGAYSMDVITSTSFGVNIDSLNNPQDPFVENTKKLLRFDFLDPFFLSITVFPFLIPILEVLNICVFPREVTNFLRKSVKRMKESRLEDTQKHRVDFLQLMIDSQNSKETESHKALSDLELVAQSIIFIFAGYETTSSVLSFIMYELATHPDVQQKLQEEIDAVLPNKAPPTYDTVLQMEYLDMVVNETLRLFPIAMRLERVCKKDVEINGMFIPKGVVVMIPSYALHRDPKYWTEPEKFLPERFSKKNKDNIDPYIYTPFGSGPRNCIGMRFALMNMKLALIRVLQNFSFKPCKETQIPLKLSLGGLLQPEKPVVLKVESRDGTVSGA

The experiment deals with Cytochrome P450 3A4 (Homo sapiens) (UniProt P08684). Briefly: Cytochrome P450 Family 3 Subfamily A Member 4 (CYP3A4) small molecule antagonists: luciferase reporter qHTS assay (AID 1671201). Also: nearly all actives have a fitted effect of over 50% in size. The conditions noted are these: P450-Glo CYP3A4 enzyme, luciferin luminescence, 1 h; series mostly up to 115 µM; activity change, negative = inhibition: at the top concentration. From the text:
National Center for Advancing Translational Sciences [NCATS]
U.S. Environmental Protection Agency [EPA]
National Institutes of Environmental Health Sciences [NIEHS]
National Toxicology Program [NTP]
U.S. Food and Drug Administration [FDA]
Cytochrome P450 (CYP) enzymes are membrane-bound hemeproteins that play a key role in metabolism of drugs and xenobiotics. Evaluation of the effect of chemicals on CYP isozymes is useful to minimize the adverse drug reactions and toxicities in drug development process. Tox21 chemicals were tested for their effect on CYP enzyme activities by using P450-Glo (TM) screening systems (Promega Corporation, Madison, WI). These systems provide a luminescent method containing proluciferin substrates and are converted to luciferin products by CYP isozymes. The luciferin products formed are detected with a luciferin detection reagent, and the amount of light produced is proportional to CYP activity. P450-Glo (TM) CYP3A4 screening system (Catalog. No. V9910) was used to detect the compounds that interfere in CYP3A4 activity. The positive control compound used for CYP3A4 assay is ketoconazole (Sigma-Aldrich, St. Louis, MO).
Tox21 Assay Protocol Summary:
Two ul of enzyme-substrate mix was dispensed into medium binding white/solid 1536-well plates (Greiner Bio-One North America Inc., Monroe, NC) using a BioRaptr Flying Reagent Dispenser (FRD, Beckman Coulter, Brea, CA). Compounds dissolved in DMSO and positive control (ketoconazole) were transferred to the assay plates at 23 nl using a Pintool station (Wako, San Diego, CA). The assay plates were incubated at room temperature for 10 min. Then 2 ul of NADPH regeneration solution was added to each well of the assay plates using an FRD and incubated at room temperature for 1 h. The reaction was stopped by adding 4 ul of detection reagent using an FRD and after 20 min incubation at room temperature the luminescence signal was measured using a ViewLux plate reader (Perkin Elmer, Shelton, CT). Data were expressed as relative luminescence units.
(In general: A reporter such as luciferase makes a cellular process visible.)
On to `Cc1c(Cl)c(=O)oc2cc(OP(=O)(OCCCl)OCCCl)ccc12`, for which the “activity change, negative = inhibition” value is -17.8% [at 52.9 µM] (inactive). The same measure, in the same setting: under `N#CCCC(Br)(C#N)CBr` (stereo not given) stands -31.3% (inactive); under `CC(C)(C)c1ccc(CSc2cnn(C(C)(C)C)c(=O)c2Cl)cc1`, 80.7% (inactive). As to `Oc1ccc(C2(c3ccc(O)cc3)c3ccccc3-c3ccccc32)cc1`, the Potency was 17.8 µM (active). `CCCCCCCCCCCCCCC(Br)C(=O)O` (stereo not given): the “activity change, negative = inhibition” value was 48.9% (inactive). For the compound `CCCCCCCCCCCCCCCCCCn1cc[n+](C)c1`, the Potency was 31.5 µM (active). For `c1ccc2c(c1)OCC(C1=NCCN1)O2` (stereo not given), the “activity change, negative = inhibition” value is 13.3% [at 52.9 µM] (inactive).

With `CSCCCN=C=S`, the “activity change, negative = inhibition” value was -18.8% (inactive). For `CC(C)C1CCC(Cc2ccc(Cl)cc2)C1(O)Cn1cncn1` (stereo not given), the Potency is 0.0498 µM (active). With `N#CCc1ccc(Cl)cc1`, the “activity change, negative = inhibition” value is 11% (inactive). The same measure, in the same setting: under `CN(C)c1ccc(N=Nc2ccccc2)cc1` stands -11% (inactive); under `ClC1=C(Cl)[C@]2(Cl)[C@@H]3[C@@H](Cl)[C@H](Cl)C[C@@H]3[C@@]1(Cl)C2(Cl)Cl`, 0.943% (inactive); under `O=C(CCl)C(Cl)Cl`, 11.3% (inactive). As to `CCCCCCCCCC[N+](C)(C)CCCCCCCCCC`, the Potency was 56.4 µM (active). Consider `CC(C)OC(=O)C(O)(c1ccc(Cl)cc1)c1ccc(Cl)cc1`, for which the “activity change, negative = inhibition” value is 7.76% (inactive).

For the compound `COP(=O)(CCC(=O)NCO)OC`, the “activity change, negative = inhibition” value was -1.51% (inactive). With `CC(=O)c1cc(C(C)(C)C)cc2c1CCC2(C)C`, the “activity change, negative = inhibition” value was 51.5% (inactive). Consider `CCOCCOC(C)=O`, for which the “activity change, negative = inhibition” value is 8.3% (inactive). Same read-out and setting: the same measure for `CCOC(=O)C1(c2ccccc2)CCN(CCC(C#N)(c2ccccc2)c2ccccc2)CC1`: 11.5% [at 52.9 µM] (inactive). For `Nc1ccc(Cc2ccc(N)c(Cl)c2)cc1Cl`, the Potency was 3.44 µM (active).

For `CCOP(=S)(OCC)SCCS(=O)(=O)CC`, the Potency is 1.59 µM (active). For the compound `CCc1ccccc1C`, the “activity change, negative = inhibition” value is 0.0603% (inactive).

For `CC(C)(C)C(O)C(Oc1ccc(-c2ccccc2)cc1)n1cncn1` (stereo not given), the Potency was 0.448 µM (active). As to `FC(F)(F)c1cccc(C2=CCN(CCc3ccc4ccccc4c3)CC2)c1`, the “activity change, negative = inhibition” value is 114% [at 52.9 µM] (inactive). For the compound `O=[N+]([O-])c1cc(Cl)ccc1Cl`, the “activity change, negative = inhibition” value is 32.2% (inactive). With `NNC(=O)c1ccccc1`, the Potency is 36.6 µM (active). With `c1ccc2c(c1)[nH]c1cnccc12`, the Potency was 31.8 µM (active). As to `CCCCCCCCCCCCCCCC[N+](C)(C)C`, the “activity change, negative = inhibition” value is -11% [at 52.9 µM] (inactive).

Take `N#Cc1c(-c2ccc(Cl)cc2)[nH]c(C(F)(F)F)c1Br`: the “activity change, negative = inhibition” value is -14.9% (inactive). `CC(C)OC(=S)S`: the “activity change, negative = inhibition” value is -16.4% (inactive). Regarding `Cc1cc(N=Nc2ccccc2C)ccc1N`, the Potency was 1.59 µM (active) and 7.1 µM (active).

Turning to `CCC[CH2][Sn]([CH2]CCC)([CH2]CCC)[O]C(=O)c1ccccc1`, the Potency was 35.6 µM (active).

As for `ClC(Cl)=C(Cl)Cl`, the “activity change, negative = inhibition” value is 2.55% (inactive).

As for `Brc1c(Br)c(Br)c(Oc2c(Br)c(Br)c(Br)c(Br)c2Br)c(Br)c1Br`, the activity change, negative = inhibition was 2.2% [at 23.6 µM] (inactive).

Consider `ClC1=C(Cl)C2(Cl)C3C(Cl)C=CC3C1(Cl)C2(Cl)Cl` (stereo not given), for which the Potency is 5.05 µM (active) and 11.2 µM (active). Consider `OC(Cc1ccccc1Cl)(Cn1cncn1)C1(Cl)CC1` (stereo not given), for which the Potency is 0.2 µM (active). On the same count and under the same terms, under `S=C=Nc1cccc2ccccc12` stands 3.14 µM (active); under `CCOc1cc(C(C)(C)C)ccc1C1COC(c2c(F)cccc2F)=N1` (stereo not given), 0.0683 µM (active). For the compound `COP(N)(=S)OC`, the “activity change, negative = inhibition” value is -12.6% (inactive). Still for that read-out and setting: the same measure for `Nc1ccccc1C(=O)Oc1ccc2ccccc2c1`: -20.2% (inactive).
